Data: the supplement of paper PMC13094657
± gives the standard deviation of the averaged measurements.

What follows are molecules tested on MDA-MB-231 (assay: cell viability relative to vehicle unstimulated control (fraction); higher = more viable cells). Details: pre-treatment time: 18 h then 24 h IFNg/TNF.
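Further: viability of the cells left after supernatant collection, read with Deep Blue dye added for 4 h, as absorbance at 570 nm minus 600 nm.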

Structure (SMILES) | cell viability
O=C(O)c1cccnc1 [Nicotinic acid] (compound dose: 10 uM) | 0.917 ± 0.043
CC(=O)OCc1cocc2c(C=O)ccc1-2 [Baldrinal] (compound dose: 10 uM) | 1.006 ± 0.006
C=C(C)[C@@H]1CC=C(CO)CC1 [(S)-(-)-Perillyl alcohol] (compound dose: 10 uM) | 0.984 ± 0.02
C=C(C)[C@@H]1CC[C@]2(C)CC[C@]3(C)[C@H](CC[C@@H]4[C@@]5(C)CC[C@H](O)C(C)(C)[C@@H]5CC[C@]43C)[C@@H]12 [Lupeol] (compound dose: 2 uM) | 0.861 ± 0.041
CC1=CC[C@@H](C(C)(C)O)CC1 [α terpineol (mixed)] (compound dose: 10 uM) | 0.977 ± 0.065
CC1(C)CC[C@]2(C(=O)O)CC[C@]3(C)C(=CC[C@@H]4[C@@]5(C)CC[C@H](O[C@@H]6O[C@H](C(=O)O)[C@@H](O)[C@H](O[C@@H]7OC[C@@H](O)[C@H](O)[C@H]7O)[C@H]6O)C(C)(C)[C@@H]5CC[C@]43C)[C@@H]2C1 [Momordin Ic] (compound dose: 10 uM) | 1.07 ± 0.023
O=C1C[C@@H](c2ccc(O)cc2)Oc2cc(O)cc(O)c21 [Naringenin] (compound dose: 10 uM) | 0.921 ± 0.013
C[C@@H]1O[C@@H](O[C@H]2[C@H](OC(=O)[C@]34CCC(C)(C)C[C@H]3C3=CC[C@@H]5[C@@]6(C)C[C@H](O)[C@H](O[C@@H]7O[C@H](CO)[C@@H](O)[C@H](O)[C@H]7O)[C@](C)(CO)[C@@H]6CC[C@@]5(C)[C@]3(C)CC4)O[C@H](CO)[C@@H](O[C@@H]3OC[C@@H](O)[C@H](O)[C@H]3O)[C@@H]2O[C@@H]2OC[C@](O)(CO)[C@H]2O)[C@H](O)[C@H](O)[C@H]1O [Polygalasaponin V] (compound dose: 10 uM) | 0.992 ± 0.027
C=C1C(=O)O[C@H]2C1CC[C@@](C)(O)C13C=CC(C)(C21)C1(C3)C(=O)O[C@@H]2C3C(C)=CCC3[C@](C)(O)[C@H](OC(C)=O)CC21 (stereo not given in full) [Handelin] (compound dose: 10 uM) | 0.83 ± 0.29
CC(C)=CCC/C(C)=C/CC/C(C)=C/CC/C=C(\C)CC/C=C(\C)CCC=C(C)C [Squalene] (compound dose: 10 uM) | 0.914 ± 0.13
C[C@H]1[C@H](C)CC[C@]2(C(=O)O[C@@H]3O[C@H](CO[C@@H]4O[C@H](CO)[C@@H](O[C@@H]5O[C@H](C)[C@H](O)[C@@H](O)[C@H]5O)[C@H](O)[C@H]4O)[C@@H](O)[C@H](O)[C@H]3O)CC[C@]3(C)C(=CC[C@@H]4[C@@]5(C)C[C@@H](O)[C@H](O)[C@@](C)(CO)[C@@H]5CC[C@]43C)[C@H]12 [Asiaticoside] (compound dose: 10 uM) | 0.831 ± 0.1
CC1(C)CC[C@]2(C(=O)O)[C@H](O)C[C@]3(C)C(=CC[C@@H]4[C@@]5(C)CC[C@H](O)[C@@](C)(C=O)[C@@H]5CC[C@]43C)[C@@H]2C1 [Quillaic acid] (compound dose: 10 uM) | 1.01 ± 0.015
CC1=CCC2CC1C2(C)C (stereo not drawn) [(+)-α-pinene] (compound dose: 10 uM) | 0.9918 ± 0.0024
Cc1cc(O)cc(O[C@@H]2O[C@H](CO)[C@@H](O)[C@H](O)[C@H]2O)c1 [Orcinol glucoside] (compound dose: 10 uM) | 1.05 ± 0.027
C[C@H]1[C@H](C)CC[C@]2(C(=O)O)CC[C@]3(C)C(=CC[C@@H]4[C@@]5(C)C[C@@H](O)[C@H](O)[C@@](C)(CO)[C@@H]5CC[C@]43C)[C@H]12 [Asiatic acid] (compound dose: 10 uM) | 1.01 ± 0.018
C/C1=C\CC[C@]23O[C@H]2[C@@H](OC3=O)c2c(C)coc2C1 [Linderane] (compound dose: 10 uM) | 0.985 ± 0.032
C/C=C(/C)C(=O)O[C@H]1[C@H](OC(C)=O)[C@@]2(CO)C(CC1(C)C)C1=CCC3[C@@]4(C)CCC(O[C@@H]5O[C@H](C(=O)O)[C@@H](O[C@@H]6O[C@H](CO)[C@@H](O)[C@H](O)[C@H]6O)[C@H](O)[C@H]5O[C@@H]5O[C@H](CO)[C@@H](O)[C@H](O)[C@H]5O)[C@](C)(CO)C4CC[C@@]3(C)[C@]1(C)C[C@H]2O.C/C=C(\C)C(=O)O[C@H]1[C@H](OC(C)=O)[C@@]2(CO)C(CC1(C)C)C1=CCC3[C@@]4(C)CCC(O[C@@H]5O[C@H](C(=O)O)[C@@H](O[C@@H]6O[C@H](CO)[C@@H](O)[C@H](O)[C@H]6O)[C@H](O)[C@H]5O[C@@H]5O[C@H](CO)[C@@H](O)[C@H](O)[C@H]5O)[C@](C)(CO)C4CC[C@@]3(C)[C@]1(C)C[C@H]2O (stereo not given in full) [Escin] (compound dose: 10 uM) | 0.911 ± 0.11
C=C1[C@H](OC(C)=O)[C@@H](OC(C)=O)[C@@H](OC(C)=O)C(C)(C)/C=C/[C@H](C)[C@H](OC(C)=O)[C@@]2(O)C[C@@](C)(OC(C)=O)[C@H](OC(=O)c3ccccc3)[C@@H]2[C@H]1OC(C)=O [Jatrophane 2] (compound dose: 10 uM) | 1.08 ± 0.062

Structure (SMILES) | cell viability
C=C(C)[C@@H]1CC=C(CO)CC1 [Perillyl alcohol] (compound dose: 10 uM) | 1.036 ± 0.0039
C=C1CCC[C@]2(C)C[C@]3(O)OC(=O)C(C)=C3C[C@@H]12 [Atractylenolide III] (compound dose: 10 uM) | 1.015 ± 0.0091
CC1OC(OC2C(OC3CCC4(C)C(CCC5(C)C4CC=C4C6CC(C)(C)CCC6(C(=O)OC6OC(COC7OC(CO)C(O)C(O)C7O)C(O)C(O)C6O)CCC45C)C3(C)CO)OCC(O)C2O)C(O)C(O)C1O (stereo not given) [Dipsacoside B] (compound dose: 10 uM) | 0.976 ± 0.042
C=C1C(=O)O[C@@H]2/C=C(\C)CC/C=C(\C)CC[C@@H]12 [Costunolide] (compound dose: 10 uM) | 1.03 ± 0.059
CC1(C)CC[C@]2(C(=O)O)CC[C@]3(C)C(=CC[C@@H]4[C@@]5(C)CC[C@H](O[C@@H]6O[C@H](C(=O)O)[C@@H](O)[C@H](O)[C@H]6O[C@@H]6O[C@H](CO)[C@@H](O)[C@H](O)[C@H]6O)C(C)(C)[C@@H]5CC[C@]43C)[C@@H]2C1 [Zingibroside R1] (compound dose: 10 uM) | 1.19 ± 0.15
C[C@H]1O[C@@H](O[C@H]2CC[C@@]3(C)[C@@H](CC[C@]4(C)[C@@H]3C=CC3=C5CC(C)(C)CC[C@]5(CO)[C@@H](O)C[C@]34C)[C@]2(C)CO)[C@H](O[C@@H]2O[C@H](CO)[C@@H](O)[C@H](O)[C@H]2O)[C@@H](O[C@@H]2O[C@H](CO)[C@@H](O)[C@H](O)[C@H]2O)[C@H]1O [Buddlejasaponin IVb] (compound dose: 10 uM) | 1.07 ± 0.067
CC(CC(=O)C[C@@H](C)[C@H]1CC(=O)[C@@]2(C)C3=C(C(=O)C[C@]12C)[C@@]1(C)CCC(=O)C(C)(C)[C@@H]1C[C@@H]3O)C(=O)O (stereo not given in full) [Ganoderic acid D] (compound dose: 10 uM) | 0.916 ± 0.036
C[C@]12C[C@@H](O)[C@@H]3C[C@@]1(O[C@@H]1O[C@H](CO)[C@@H](O)[C@H](O)[C@H]1O)[C@@]3(COC(=O)c1ccccc1)C(=O)O2 [Albiflorin] (compound dose: 10 uM) | 0.963 ± 0.031
C[C@H]1O[C@@H](O[C@H]2CC[C@@]3(C)[C@@H](CC[C@]4(C)[C@@H]3C=CC3=C5CC(C)(C)CC[C@]5(CO)[C@H](O)C[C@]34C)[C@]2(C)CO)[C@H](O)[C@@H](O[C@@H]2O[C@H](CO)[C@@H](O)[C@H](O)[C@H]2O)[C@H]1O [Saikosaponin B2] (compound dose: 10 uM) | 1.047 ± 0.0068
CC1(C)CC[C@]2(C(=O)O)CCC3=C([C@@H](CCl)C[C@@H]4[C@@]5(C)C[C@H](O)[C@H](O)[C@@](C)(C(=O)O)[C@@H]5CC[C@@]34C)[C@@H]2C1 [Tenuigenin] (compound dose: 10 uM) | 0.983 ± 0.068
CC1(C(=O)O)CCC2(C)CCC3(C)C(=CC(=O)C4C5(C)CCC(O)C(C)(C)C5CCC43C)C2C1 (stereo not drawn) [18β-Glycyrrhetinic acid] (compound dose: 10 uM) | 1.02 ± 0.17
CC(=O)OC(CC12C3C(C(C)C)CCC1(C)C1CCC4(CCCC42)N3C1)C(=O)C1(C)COC2(C)CCC1O2 (stereo not given) [Daphniphylline] (compound dose: 10 uM) | 1.01 ± 0.027
CC1(C)C(O[C@@H]2OC[C@@H](O)[C@H](O)[C@H]2O)CC[C@]23CC24CC[C@]2(C)[C@@H]([C@@]5(C)CC[C@@H](C(C)(C)O)O5)[C@H](O)C[C@@]2(C)C4C[C@@H](O[C@@H]2O[C@H](CO)[C@@H](O)[C@H](O)[C@H]2O)C13 (stereo not given in full) [Astragaloside IV] (compound dose: 10 uM) | 1.05 ± 0.022
COc1cc2c(cc1O)C(Cc1ccc(O)cc1)NCC2 (stereo not given) [Coclaurine] (compound dose: 10 uM) | 0.988 ± 0.044
COc1ccc(C[C@H]2COC(=O)[C@]2(O)Cc2ccc(O[C@@H]3O[C@H](CO)[C@@H](O)[C@H](O)[C@H]3O)c(OC)c2)cc1OC [Tracheloside] (compound dose: 10 uM) | 0.8831 ± 0.0055
CC(C)C12CCC(C)(CC1)O2 [1,4-Cineole] (compound dose: 10 uM) | 0.907 ± 0.026
C[C@@H]1O[C@@H](O[C@H]2[C@H](OC(=O)[C@]34CCC(C)(C)C[C@H]3C3=CC[C@@H]5[C@@]6(C)C[C@H](O)[C@H](O[C@@H]7O[C@H](CO)[C@@H](O)[C@H](O)[C@H]7O)C(CO)(CO)[C@@H]6CC[C@@]5(C)[C@]3(C)C[C@H]4O)OC[C@H](O)[C@@H]2O)[C@H](O)[C@H](O)[C@H]1O[C@@H]1OC[C@@H](O)[C@H](O[C@@H]2OC[C@](O)(CO)[C@H]2O)[C@H]1O [Platycodin D] (compound dose: 10 uM) | 0.609 ± 0.21
